In ChEMBL document CHEMBL4513141, “CO-ADD screening of NIH (USA) - Clinical Collection” (2021) one finds Inhibition data, which are given here for 36 molecules.

Measured potencies and affinities stand elsewhere.

The first assay deals with Klebsiella pneumoniae. To be noted: Concentration 20 uM; ASSAY_TEST Inhibition of Bacterial Growth; detection method Absorption (OD600); MEDIA CAMHB; plate type 384well; NBS; CORNING #3640; time 18 hr.
For `Br.CN(C)CCCC1(c2ccc(F)cc2)OCc2cc(C#N)ccc21` (stereo unspecified) [CITALOPRAM HYDROBROMIDE], the Inhibition turned out to be 0.36%.
For the molecule `CC(C)NCC(O)c1ccc(NS(C)(=O)=O)cc1.Cl` (stereo unspecified) [SOTALOL HYDROCHLORIDE], the Inhibition is on record as -0.96%.
With `Cc1nc(=O)c2cc(CN(C)c3ccc(C(=O)N[C@@H](CCC(=O)O)C(=O)O)s3)ccc2[nH]1` [RALTITREXED], the Inhibition came out at 9.17%.
Same read-out and setting: then `CCN1CCC[C@H]1CNC(=O)c1c(O)c(Cl)cc(Cl)c1OC` [RACLOPRIDE], with 6.89%.

Another assay has as its system Candida albicans. To be noted: 20 µM.
Turning to `COc1ccc(/C=C/C(=O)Nc2ccccc2C(=O)O)cc1OC`, the Inhibition was 4.95%.
Same read-out and setting: the result for `CC(=O)NS(=O)(=O)c1ccc(N)cc1` [SULFACETAMIDE] reads 1.53%; that for `CCc1nn(CCCN2CCN(c3cccc(Cl)c3)CC2)c(=O)n1CCOc1ccccc1.Cl` [NEFAZODONE HYDROCHLORIDE], 2.01%; that for `COc1cc2nc(N3CCN(C(=O)C4COc5ccccc5O4)CC3)nc(N)c2cc1OC` (stereo unspecified) [DOXAZOSIN], 3.14%.
As to `CC(=O)O[C@]1(C(C)=O)CC[C@H]2[C@@H]3C=C(C)C4=CC(=O)CC[C@]4(C)[C@H]3CC[C@@]21C` [MEGESTROL ACETATE], the Inhibition worked out at 5.92%.
Consider `COc1cc([C@@H]2c3cc4c(cc3[C@@H](O[C@@H]3O[C@@H]5CO[C@@H](C)O[C@H]5[C@H](O)[C@H]3O)[C@H]3COC(=O)[C@H]23)OCO4)cc(OC)c1O` [ETOPOSIDE], for which the Inhibition was 0.59%.
Same read-out and setting: the result for `Cl.Clc1ccccc1CN1CCc2sccc2C1` [TICLOPIDINE HYDROCHLORIDE] reads 1.25%; that for `CC(C)[N+](C)(CCOC(=O)C1c2ccccc2Oc2ccccc21)C(C)C.[Br-]` [PROPANTHELINE BROMIDE], 2.52%; that for `CC1=C(/C=C/C(C)=C/C=C/C(C)=C/C(=O)O)C(C)(C)CCC1` [TRETINOIN], 2.93%.
Still for that read-out and setting: the result for `Nc1ccn([C@@H]2CS[C@H](CO)O2)c(=O)n1` [LAMIVUDINE] reads 2.4%; that for `CCN1CC(CCN2CCOCC2)C(c2ccccc2)(c2ccccc2)C1=O.Cl` (stereo unspecified), 4.41%.
For the molecule `O=C1N=C([O-])NC1(c1ccccc1)c1ccccc1.[Na+]` [PHENYTOIN SODIUM], the Inhibition came out at 2.49%.
Consider `CNC(=C[N+](=O)[O-])NCCSCc1csc(CN(C)C)n1` [NIZATIDINE], for which the Inhibition was found to be 0.73%.
Consider `Cl.Nc1nc2ccc(OC(F)(F)F)cc2s1`, for which the Inhibition turned out to be 2.98%.
The same measure, in the same setting: then `CC(C)NCC(O)COc1ccc(CCOCC2CC2)cc1.Cl` (stereo unspecified) [BETAXOLOL HYDROCHLORIDE], with 2.88%; and `CCc1cccc2c3c([nH]c12)C(CC)(CC(=O)O)OCC3` (stereo unspecified) [ETODOLAC], with 1.19%.
Same read-out and setting: then `Nc1ccc(S(=O)(=O)c2ccc(N)cc2)cc1` [DAPSONE], with -0.53%.
In the case of `O=C(O)COCCN1CCN([C@H](c2ccccc2)c2ccc(Cl)cc2)CC1` [LEVOCETIRIZINE], the Inhibition worked out at 0.53%.
The same measure, in the same setting: the result for `Cc1ncc([N+](=O)[O-])n1CC(C)O` (stereo unspecified) [SECNIDAZOLE] reads 1.89%.
The same measure, in the same setting: the result for `Cn1cnc([N+](=O)[O-])c1Sc1ncnc2[nH]cnc12` [AZATHIOPRINE] reads 4.62%.
On the same count and under the same terms, then `Nc1nc(O)c2ncn(CCC(CO)CO)c2n1` [PENCICLOVIR], with 0.56%.
Turning to `OCCN1CCN(CCCN2c3ccccc3Sc3ccc(Cl)cc32)CC1` [PERPHENAZINE], the Inhibition was determined as 3.82%.
Still for that read-out and setting: the result for `CN(C)CCCN1c2ccccc2CCc2ccc(Cl)cc21.Cl` [CLOMIPRAMINE HYDROCHLORIDE] reads 2.36%.
Consider `O=C(O)c1cccnc1` [NIACIN], for which the Inhibition was 2.72%.
Same read-out and setting: the result for `C[C@]12C=CC(=O)C=C1CC[C@@H]1[C@@H]2[C@@H](O)C[C@@]2(C)[C@H]1CC[C@]2(O)C(=O)COC(=O)CCC(=O)[O-].[Na+]` [PREDNISOLONE SODIUM SUCCINATE] reads -0.07%.
On the same count and under the same terms, the result for `CNCC(O)c1ccc(O)c(O)c1` (stereo unspecified) [RACEPINEPHRINE] reads 4.12%.
Same read-out and setting: then `COCCCC/C(=N\OCCN)c1ccc(C(F)(F)F)cc1.O=C(O)/C=C\C(=O)O` [FLUVOXAMINE MALEATE], with 2.11%; and `Cl.OC(CCN1CCCC1)(c1ccccc1)C1CCCCC1` (stereo unspecified) [PROCYCLIDINE HYDROCHLORIDE], with 4.68%.
Take `Cc1cccc(CCN2CCC(C(=O)c3ccc(NS(C)(=O)=O)cc3)CC2)n1.Cl.Cl`: the Inhibition came to 2.81%.
On the same count and under the same terms, the result for `CC(=O)OCC(=O)[C@@]1(O)CC[C@H]2[C@@H]3CCC4=CC(=O)CC[C@]4(C)[C@H]3C(=O)C[C@@]21C` [CORTISONE ACETATE] reads 1.99%.
The same measure, in the same setting: the result for `COc1ccc2cc(CCC(C)=O)ccc2c1` [NABUMETONE] reads 5.24%.
On the same count and under the same terms, the result for `COc1ccccc1N1CCN(CC(O)COc2cccc3ccccc23)CC1` (stereo unspecified) [NAFTOPIDIL] reads 2.55%.
